Assays:
Assay type in all cases: functional
[1] = biological target: Solute carrier family 2, facilitated glucose transporter member 1 (Homo sapiens) (UniProt P11166); assay: ST_JUDE_LEISH: Cytotoxicity at 2uM final concentration against transgenic Leishmania Mexicana promastigotes LmGLUT1 that are glucose transport deficient and complemented with the human glucose transporter GLUT1. Activity is measured by DNA content using SYBR green in vitro
[2] = biological target: Hexose transporter 1 (Plasmodium falciparum) (UniProt O97467); assay: ST_JUDE_LEISH: Cytotoxicity at 2uM final concentration against transgenic Leishmania Mexicana promastigotes LmPfHT that are glucose transport deficient and complemented with the Plasmodium falciparum hexose transporter. Activity is measured by DNA content using SYBR green in vitro
[3] = biological target: Glucose transporter (Leishmania mexicana) (UniProt O61059); assay: ST_JUDE_LEISH: Cytotoxicity at 2uM final concentration against transgenic Leishmania Mexicana promastigotes LmGT2 that are glucose transport deficient and complemented with the L. Mexicana glucose transporter 2. Activity is measured by DNA content using SYBR green in vitro

Chain of Solute carrier family 2, facilitated glucose transporter member 1 (Homo sapiens) (P11166 whole entry): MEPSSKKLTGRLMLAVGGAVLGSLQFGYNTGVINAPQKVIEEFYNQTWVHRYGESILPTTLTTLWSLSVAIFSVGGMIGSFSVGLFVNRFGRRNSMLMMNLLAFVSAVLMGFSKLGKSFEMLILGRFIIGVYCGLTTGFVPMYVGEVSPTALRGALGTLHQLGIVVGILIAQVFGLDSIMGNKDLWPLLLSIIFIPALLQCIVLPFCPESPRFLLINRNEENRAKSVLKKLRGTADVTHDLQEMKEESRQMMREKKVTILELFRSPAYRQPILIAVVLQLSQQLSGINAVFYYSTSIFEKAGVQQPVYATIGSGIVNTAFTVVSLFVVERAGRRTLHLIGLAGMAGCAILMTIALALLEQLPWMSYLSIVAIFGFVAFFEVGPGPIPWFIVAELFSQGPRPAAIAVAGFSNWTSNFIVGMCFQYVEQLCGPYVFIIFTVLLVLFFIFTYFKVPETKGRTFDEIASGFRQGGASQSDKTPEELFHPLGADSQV

SMILES	inhibition [1] [%]	inhibition [2] [%]	inhibition [3] [%]
COc1ccc2nccc([C@@H](O)CN3CCC(NCCOc4cccc(C(F)(F)F)c4Cl)CC3)c2c1	11.3	12	6.66
Cc1nc2c(=O)sc3ccccc3c2n1Cc1ccccc1	0.4	7.03	-1.55
COC(=O)C1=CNC=C(C(=O)OC)C1c1ccc(Cl)c([N+](=O)[O-])c1	10.8	8.44	6.42
CC(=O)N(Cc1nc(-c2cc(Cl)c(Cl)s2)cs1)c1c(C)cccc1C	4.94	4.38	5.58
Cc1cc(N[C@@H](CC(C)C)C(=O)NCCc2ccccc2)nc(NCc2ccccc2C)n1	2.23	4.73	-0.21
Cc1cccc2nc(-c3ccc(-c4ccc(CNCc5ccc(CN)cc5)cc4)cc3)[nH]c12	7.89	5.94	2.77
Cn1nccc1C(=O)NCCNCc1cccc(-c2cccc(-c3nc4cc(C(F)(F)F)ccc4[nH]3)c2)c1	2.84	1.83	0.31
Cc1nc(N)nc(N)c1OCCCOc1ccccc1Br	46.9	61.8	43.6
CCc1cc(C(=O)c2cccc(C)c2)c(NC(=O)CN2CCN(C(=O)c3ccco3)CC2)s1	2.38	2.67	2.44
CCCCCCCCn1c2c(c(=N)c3c1CCC3)CCCC2	94.4	95.9	92.6
C=CCn1c(Cc2ccccc2)nnc1Sc1ccc(C#N)c([N+](=O)[O-])c1	3.36	3.11	2.02
CC(C)c1ccc(NC(=O)c2cccc(CN3CCCN(CC4CCCCC4)CC3)c2)cc1	11.7	7.21	9.65
COc1cc2nc(NCCc3ccccc3)nc(NCCCc3ccccc3)c2cc1OC	6.89	10.1	2.36
